According to PubChem BioAssay (NCATS):
Inconclusive results are not listed. Calls of active or inactive are those of the source. Unless noted, how the calls were made is not given here. Positions of bridges follow the written chain, without caps; N, C: chain ends. Non-standard residues stand in square brackets, D forms with d. Residues, ends and D or L forms follow the SMILES beside them. ξ: configuration not given here. *: point of attachment. Octanoyl(6-Me) = CCC(C)CCCCC(=O)*; ξThr(3R) = C[C@@H](O)C(N)C(=O)O; dDab = NCC[C@@H](N)C(=O)O; Dab = NCC[C@H](N)C(=O)O; Nva = CCC[C@H](N)C(=O)O; Cbz = O=C(OCc1ccccc1)*

Key:
[1] = qHTS profiling of the MIPE4 collection as inhibitors of Plasmodium falciparum (3D7) proliferation (AID 743344);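 further: scaled between DMSO vehicle wells and 0.29 µM artemisinin as full inhibition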; conditions: P. falciparum 3D7 in erythrocytes, SYBR Green DNA fluorescence, 72 h; at 28.5 µM unless noted
Method in brief: (§1)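 Parasite DNA was quantified by SYBR Green I fluorescence (ex 485, em 535 nm) after overnight lysis in saponin/Triton buffer at room temperature. Cultures at 0.3% parasitemia and 2.5% hematocrit were first exposed to compound for 72 h at 37 C; signals were normalised to artemisinin (0.29 uM) and vehicle wells.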

[2] = qHTS profiling of the MIPE4 collection as inhibitors of Plasmodium falciparum (DD2) proliferation (AID 743345); conditions: P. falciparum Dd2 in erythrocytes, SYBR Green DNA, 72 h; at 28.5 µM unless noted
Method in brief: as §1

[3] = qHTS profiling of the MIPE4 collection as inhibitors of Plasmodium falciparum (DD2) proliferation (Rep 2) (AID 743346); conditions: P. falciparum Dd2 in erythrocytes, SYBR Green DNA, 72 h; at 28.5 µM unless noted
Method in brief: as §1

[4] = qHTS profiling of the MIPE4 collection as inhibitors of Plasmodium falciparum (HB3) proliferation (AID 743347);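 further: plate controls were DMSO vehicle wells for no effect and artemisinin wells for full effect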; conditions: P. falciparum HB3 in erythrocytes, SYBR Green DNA, 72 h; at 28.5 µM unless noted
Method in brief: as §1

[5] = High-throughput drug toxicity screening in the BPDCN cell line Gen2.2 (AID 1224824); conditions: Gen2.2 BPDCN cells; at 45.8 µM (top of the series) unless noted;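 further: cells exposed to compounds for 48 h before reading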
Method in brief: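 Gen2.2, 500 cells/well, phenol red-free RPMI/10% FBS/Pen-Strep; 48 h cpd, 37 °C/5% CO2; CTG lum, 15 min RT. Norm: DMSO = 100%, bortezomib 9.2 uM final = 0%.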

[6] = High-throughput drug toxicity screening in the BPDCN cell line Cal-1 (AID 1224825); conditions: Cal-1 BPDCN cell viability, qHTS; at 45.8 µM (top of the series) unless noted
Method in brief: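 Viability of the BPDCN line Cal-1 is measured as ATP-based luminescence (CellTiter-Glo) following 48 h incubation with compounds. Percent activity uses DMSO-treated wells as 100% and 9.2 uM bortezomib as 0%.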

[7] = qHTS assay for measurement of the activity of small molecule inhibitors on Zika virus induced Caspase-3 activity in human iPSC derived neural progenitor cells (hNPCs) (AID 1224857; active means well fitted inhibition curve with a large enough effect; further: % of control where 0% means no effect; nearly all actives have a fitted effect of over 65% in size); conditions: hNPCs ZIKV-induced caspase-3/7, Caspase-Glo luminescence, 6 h; series mostly up to 45.7 µM
Method in brief: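 Caspase-3/7 induction by a 6-hour ZIKV infection was quantified with a luminescent Caspase-Glo 3/7 reagent incubated 30 minutes at room temperature. Compounds were preincubated with hNPCs for 1 hour; inhibition was calculated against uninfected and infected control wells.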

[8] = qHTS assay for measurement of the activity of small molecule inhibitors on Zika virus induced Caspase-3 activity in human astrocytoma cells (AID 1224859; active means well fitted inhibition curve with a large enough effect;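 further: plate controls were ZIKV-infected untreated cells for no effect and uninfected cells for full effect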); conditions: SNB-19 ZIKV-induced caspase-3/7, luminescence, 6 h; series mostly up to 45.7 µM
Method in brief: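 In SNB-19 cells plated at 250 cells/well and grown 16-20 h, compounds were applied 1 h before ZIKV (2 FFU/cell). Six hours later caspase-3/7 luminescence was recorded.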

[9] = qHTS Screen of the MIPE 4.0 Collection Against Ewings Sarcoma (RDES) (AID 1259252; active means well fitted inhibition curve with a large enough effect; further: nearly all actives have a fitted effect of over 35% in size; further: potency means the concentration at half of the fitted maximal effect); conditions: RD-ES Ewing sarcoma viability, CellTiter-Glo, 48 h; series mostly up to 45.8 µM
Method in brief: (§2)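 Here, cells in 5% FBS RPMI were exposed for two days (48 h) to compound dilutions added four hours after plating. ATP-based CellTiter-Glo luminescence measured viability, normalized to vehicle and no-cell blanks.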

[10] = qHTS Screen of the MIPE 4.0 Collection Against Ewings Sarcoma (TC71) (AID 1259253; active means well fitted inhibition curve with a large enough effect; further: nearly all actives have a fitted effect of over 40% in size; further: potency means the concentration at half of the fitted maximal effect); conditions: TC71 Ewing sarcoma viability, CellTiter-Glo, 48 h; series mostly up to 45.8 µM
Method in brief: as §2

[11] = qHTS Screen of the MIPE 4.0 Collection Against Ewings Sarcoma (EW8) (AID 1259255; active means well fitted inhibition curve with a large enough effect; further: nearly all actives have a fitted effect of over 35% in size; further: potency means the concentration at half of the fitted maximal effect;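 on viability: 100% = DMSO-treated cells and 0% = medium-only wells without cells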); conditions: EW8 Ewing sarcoma viability, CellTiter-Glo, 48 h; series mostly up to 45.8 µM
Method in brief: as §2

Compound	parasite growth, % of DMSO control [1] [%]	parasite growth remaining, % of DMSO control (lower = more inhibition) [2] [%]	parasite growth, % of control (lower = inhibition) [3] [%]	growth, % of control [4] [%]	cell viability, % of control (lower = more cytotoxic) [5] [%]	viability (% of control) [6] [%]	Potency [7]	Potency [8]	Potency [9]	Potency [10]	Potency [11]
C[C@]12CCC(=O)C=C1[C@@H]1CC1[C@H]1[C@H]3[C@@H]4C[C@H]4[C@@]4(CCC(=O)O4)[C@@]3(C)CC[C@H]12 (stereo not given in full)	65.8	82.7	41.4	71.4	75.3	92.9	inactive	inactive	inactive	inactive	inactive
C[C@@H]1CC[C@@]2(OC1)OC1CC3C4CC=C5CC(O)CCC5(C)C4CCC3(C)C1[C@@H]2C (stereo not given in full)	94.4	97.8	64.4	99.7	128	115	inactive	inactive	inactive	inactive	inactive
CN(N=O)C(=O)N[C@H]1C(O)OC(CO)[C@@H](O)[C@H]1O (stereo not given in full)	81.6	93.8	114	68.3	97.4	96.8	inactive	inactive	inactive	inactive	inactive
CCC(C)CCCCC(=O)N[C@@H](CCN)C(=O)NC(C(=O)N[C@H](CCN)C(=O)N[C@@H]1CCNC(=O)C([C@@H](C)O)NC(=O)[C@@H](CCN)NC(=O)[C@@H](CCN)NC(=O)[C@@H](CC(C)C)NC(=O)[C@H](Cc2ccccc2)NC(=O)[C@H](CCN)NC1=O)[C@@H](C)O (stereo partly drawn) ({Octanoyl(6-Me)}-[Dab][ξThr(3R)][dDab][dDab][Dab]F[dL][dDab][dDab][ξThr(3R)]; lactam 4-C)	407	124	83.7	96.2	172	116	inactive	inactive	inactive	inactive	inactive
COc1ccc([C@@H]2CNC(=O)C2)cc1OC1CCCC1	106	96.4	67	102	107	108	inactive	inactive	833 nM (active)	2350 nM (active)	9350 nM (active)
COc1cc(OC)c(NC(=O)Nc2cc(C)on2)cc1Cl	69.1	100	54.6	81.5	187	80.9	inactive	inactive	inactive	inactive	inactive
C=CC(=O)Nc1cccc(Nc2nc(NC3CCC(N(C)C)CC3)nc3c2ncn3C(C)C)c1 (stereo not given)	10.5	15.3	35.4	4.69	5.58	2.19	inactive	inactive	14.8 nM (active)	469 nM (active)	526 nM (active)
COc1cc(OC)cc(-c2ccc3ncc4ccc(=O)n(-c5ccc(N6CCNCC6)c(C(F)(F)F)c5)c4c3c2)c1	5.19	5.58	18.6	9.36	13.6	5.34	inactive	inactive	2960 nM (active)	2640 nM (active)	4180 nM (active)
Cc1coc2c1C(=O)C(=O)c1c-2ccc2c(C)cccc12	8.32	19.5	15.4	3.19	45.1	93.8	inactive	inactive	inactive	11800 nM (active)	inactive
NC[C@H]1O[C@H](O[C@H]2[C@@H](O)[C@@H](O[C@H]3O[C@H](CO)[C@@H](O)[C@H](N)[C@@H]3O)[C@H](N)C[C@@H]2N)[C@H](N)C[C@H]1O	97.7	92.9	78	88.3	200	123	inactive	inactive	inactive	inactive	inactive
Nc1nc(=O)n([C@H]2CSC(CO)O2)cc1F (stereo not given in full)	399	99.2	160	250	249	102	inactive	inactive	inactive	inactive	inactive
CC(=O)O[C@@]12CO[C@H]1C[C@H](O)[C@@]1(C)C(=O)[C@H](O)C3=C(C)[C@@H](OC(=O)C(O)[C@@H](NC(=O)OC(C)(C)C)c4ccccc4)C[C@@](O)([C@@H](OC(=O)c4ccccc4)[C@@H]21)C3(C)C (stereo not given in full)	5.89	18.8	30.4	4.16	22.4	8.89	inactive	inactive	inactive	inactive	inactive
Nc1nc(N)c2nc(-c3cccc(O)c3)c(-c3cccc(O)c3)nc2n1	15.5	10.5	26.2	11	15.8	5.3	inactive	inactive	23500 nM (active)	20900 nM (active)	23500 nM (active)
CCOC(=O)N1CCN([N+]([O-])=NOc2ccc([N+](=O)[O-])cc2C#N)CC1	10.5	23.5	17.1	19.1	17.2	10.9	inactive	inactive	2090 nM (active)	2640 nM (active)	2350 nM (active)
COC1=C(OC)C(=O)C(CC=C(C)CCC=C(C)CCC=C(C)CCC=C(C)CCC=C(C)CCC=C(C)CCC=C(C)CCC=C(C)CCC=C(C)CCC=C(C)C)=C(C)C1=O	94.3	46.1	131	97.8	125	111	inactive	inactive	inactive	inactive	inactive
COc1ccc(Nc2cc(-c3cnc(N)nc3)nc(N3CCOCC3)n2)cn1	16.3	11.1	27.1	6.14	28.9	25.7	inactive	inactive	5900 nM (active)	14800 nM (active)	11800 nM (active)
O=C(O)C[C@H](O)C[C@H](O)C=Cc1c(C2CC2)nc2ccccc2c1-c1ccc(F)cc1	94	92.7	67	86.6	4.71	38.9	inactive	inactive	2640 nM (active)	1870 nM (active)	3720 nM (active)
CCC[C@@H](C=O)NC(=O)[C@H](CC(C)C)NC(=O)[C@H](CC(C)C)NC(=O)OCc1ccccc1 (Cbz-Leu-Leu-[Nva]-aldehyde)	4.86	6.49	7.93	3.3	10.9	7.12	inactive	inactive	1180 nM (active)	1320 nM (active)	743 nM (active)
C=C[C@@H]1CN2CCC1C[C@H]2[C@H](O)c1ccnc2ccc(OC)cc12 (stereo not given in full)	10.4	9.84	15.1	12.1	111	70	inactive	inactive	inactive	inactive	inactive
Cc1cnc(Nc2ccc(N3CCN(C)CC3)cc2)nc1Nc1cccc(S(=O)(=O)NC(C)(C)C)c1	5.3	8.81	12.4	3.11	2.75	1.93	inactive	inactive	2640 nM (active)	2640 nM (active)	2090 nM (active)
N#CC(=Cc1ccc(O)c(O)c1)C(=O)NCc1ccccc1	42.9	87.2	51.8	48.1	70.4	45.8	inactive	inactive	23500 nM (active)	23500 nM (active)	18700 nM (active)
O=C1NC(=O)[C@@H](c2cn3c4c(cccc24)CCC3)[C@H]1c1c[nH]c2ccccc12	54.8	94.8	86.1	60.4	4.68	14.9	inactive	inactive	296 nM (active)	526 nM (active)	235 nM (active)
COc1cc(C(=O)NC2CCN(C)CC2)ccc1Nc1ncc2c(n1)N(C1CCCC1)CCC(=O)N2C(C)C	5.76	7.51	15.5	6.9	6.24	2.49	inactive	inactive	2350 nM (active)	2090 nM (active)	2090 nM (active)
O=C1c2c(O)cccc2[C@@H]([C@@H]2O[C@H](CO)[C@@H](O)[C@H](O)[C@H]2O)c2cc(CO)cc(O)c21	96.2	95.6	80.5	99.2	185	123	inactive	inactive	inactive	inactive	inactive
CC(C)[C@H](CO)Nc1nc(Nc2cccc(Cl)c2)c2ncn(C(C)C)c2n1	8.7	21.1	17.2	5.25	2.15	1.87	inactive	inactive	5900 nM (active)	7430 nM (active)	16600 nM (active)
C[C@H]1C[C@H]2[C@@H]3CCC4=CC(=O)C=C[C@]4(C)[C@@H]3C(=O)C[C@]2(C)[C@@]1(O)C(=O)CO	63	97.9		86.6	87.7	108	inactive	inactive	inactive	inactive	inactive
NS(=O)(=O)OC[C@@H]1C[C@@H](n2ccc3c(N[C@H]4CCc5ccccc54)ncnc32)C[C@H]1O	23.8	92.9		51	6.59	2.9	inactive	inactive	332 nM (active)	264 nM (active)	132 nM (active)
